Bioassay records as filed in PubChem BioAssay.
Compounds with a hit are over-represented: about 3.5% of the library has one in this group of screens.
GPR151 activ: activates the human receptor GPR151; Q8TDV0; PathHunter beta-arrestin GPR151 cells, luminescence; activation, % at 11.2 µM; 1% of 650,000 active; in the data active = activation above about 4.9%
Target sequence (Q8TDV0 whole entry, looked up): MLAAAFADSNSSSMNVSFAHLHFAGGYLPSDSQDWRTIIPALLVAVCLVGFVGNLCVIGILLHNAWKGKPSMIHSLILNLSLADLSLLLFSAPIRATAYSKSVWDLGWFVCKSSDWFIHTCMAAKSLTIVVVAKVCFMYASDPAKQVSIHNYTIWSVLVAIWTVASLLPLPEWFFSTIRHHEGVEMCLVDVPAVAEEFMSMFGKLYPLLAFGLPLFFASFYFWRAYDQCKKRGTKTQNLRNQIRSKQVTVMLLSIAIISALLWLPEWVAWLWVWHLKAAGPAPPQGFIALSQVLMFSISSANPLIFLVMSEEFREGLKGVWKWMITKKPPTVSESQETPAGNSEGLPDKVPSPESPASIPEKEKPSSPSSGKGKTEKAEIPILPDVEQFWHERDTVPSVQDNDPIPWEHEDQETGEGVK
MITF inh: human MITF inhibition, primary screen; AlphaScreen MITF homodimerization, bead proximity signal; inhibition, % at 2.6 µM; AID 1259374; 0.91% of 650,000 active; in the data active = inhibition above about 50%
FBW7 act: human FBW7 E3 ligase activation, primary screen. Q969H0. AlphaScreen FBW7–phospho-cyclin E peptide binding, activator screen. normalized activity (activation), % at 26.1 µM. 0.13% of 650,000 active. AID 1259310; in the data active = normalized activity above about 1.9%;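 also: purified mutant Fbw7 with reduced substrate affinity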
TEAD-YAP inh: TEAD-YAP interaction inhibition. HEK-TIYL cells, TEAD-Gal4/YAP UAS-luciferase luminescence. inhibition, % at 9.12 µM. 1.4% of 640,000 active; in the data active = inhibition above about 32%
Each line names hits and unclear results; the compound was inactive in the other large screens.

COc1ccc(NC2=CC(=O)CC(c3ccccc3)C2)c(OC)c1 (configuration not stated)	TEAD-YAP inh 48
Nc1cccc(-c2cnc3c(Nc4ccc(Cl)cc4)nccn23)c1	TEAD-YAP inh 65
c1cc(-n2cnc3c(Nc4ccc5c(c4)OCO5)nc(Nc4ccc(N5CCOCC5)cc4)nc32)cs1	TEAD-YAP inh 42
O=C1C(=O)N(Cc2ccc(Br)cc2)c2ccc([N+](=O)[O-])cc21	TEAD-YAP inh 32.6
Cc1cnc(Nc2cccc(N(C)C)c2)nc1Nc1ccccc1	TEAD-YAP inh 46
O=C(CN1CCC(n2cnc3cccnc32)CC1)N1CCN(c2ccc(F)cc2)CC1	none
O=C(CNC(=O)C12CC3CC(CC(C3)C1)C2)N1CCOCC1	none
Cc1ccc(Cn2c(NCCO)nc3c2c(=O)n(C)c(=O)n3C)cc1	TEAD-YAP inh 42.0
COc1cccc(C(=O)O/N=C(\N)c2cccnc2)c1	none
c1ccc2[nH]c(CNc3nc(Nc4cnccn4)nc4nc[nH]c34)nc2c1	none
Nc1ccc(/C=C/c2nc3ccccc3o2)cc1	TEAD-YAP inh 45
c1cc(-c2ccnc(Nc3ccc(-n4cnc(N5CCOCC5)n4)cc3)n2)cc(N2CCOCC2)c1	TEAD-YAP inh 43.0
FC(F)(F)c1ccccc1CN1CCC(N2CCCCC2)CC1	none
CCSCCOC(=O)c1[nH]c2c(c1C)C(=O)CC(c1cccs1)C2 (configuration not stated)	TEAD-YAP inh 55
CC(C)n1cnc2c(NCCc3ccc(O)cc3)nc(-c3ccccc3)nc21	none
Cc1ccc(/C=N/Nc2nc(=O)[nH]nc2C)cc1	none
O=C1NC(=O)C(=Cc2cccc(OS(=O)(=O)c3ccc(Cl)cc3)c2)C(=O)N1	none
COc1cccc(C2N(c3ccc(C)cc3)N=C(C(C)=O)N2c2cccc(C)c2)c1OCc1ccccc1 (configuration not stated)	TEAD-YAP inh 68
COc1cc(/C=N/NC(=O)C(C)Nc2cccc(C)c2)cc(Br)c1O (configuration not stated)	none
CC(C)(C)C(=O)Nc1ccc(C(=O)NNC(=O)C2C3C=CC(C3)C2C(=O)NNC(=O)c2ccc(NC(=O)C(C)(C)C)cc2)cc1 (configuration not stated)	none
COc1ccccc1CNC(=O)c1ccc2cncc(-c3ccccc3)c2n1	TEAD-YAP inh 64.7
CCOc1ccc(S(=O)(=O)n2cnc3cc(C)c(C)cc32)cc1	TEAD-YAP inh 34
COc1cc(-c2ccc(NC(=O)Nc3ccccc3C)c(OC)c2)ccc1NC(=O)Nc1ccccc1C	TEAD-YAP inh 45.1
COC1=CC(=O)C=C(OC)C1=O	TEAD-YAP inh 55
CC(C)[C@H](NC(=O)c1ccco1)C(=O)OC/C(O)=C(\C#N)c1nc2ccccc2[nH]1	none
CC1=C(C(=O)OC2CCCCC2)C(c2cccc(Cl)c2)C2=C(CC(c3ccccc3)CC2=O)N1 (configuration not stated)	none
CNC(=O)c1ccccc1Nc1ccnc(Nc2ccccn2)c1	TEAD-YAP inh 75.6
COc1ccc(/C=N\Nc2ncccc2[N+](=O)[O-])c(OC)c1	TEAD-YAP inh 41.0
O=C(CCC1CCCC1)Nc1ccc2c(c1)C(=O)NCCO2	none
COc1ccc(OC)c(NCc2ccc3nc(N)nc(N)c3c2Cl)c1	none (no result: MITF inh, FBW7 act, TEAD-YAP inh)
O=C(COc1ccc(Br)cc1Cl)NC(=S)Nc1ccccn1	TEAD-YAP inh 46
Fc1ccc(N=c2oc3ccccc3cc2-c2nc3ccccc3[nH]2)cc1	none
CC(=O)C(C(C)=O)C1=C(Cl)C(=O)C(=O)c2ccccc21	TEAD-YAP inh 84
CCC(=O)N1c2ccccc2NC2=C(C(=O)CC(C)(C)C2)C1c1ccc(N(C)C)cc1 (configuration not stated)	none
CCCCCCSc1nc(-c2ccccc2)cc(-c2ccc(OC)cc2)c1C#N	none
O=[N+]([O-])c1ccccc1CN1CCSCC1	none
COc1cccc(/C=N/NC(=O)C(=O)Nc2cccc(C(F)(F)F)c2)c1O	TEAD-YAP inh 59
O=C(O)c1cccc(NC(=S)N/N=C/c2cc([N+](=O)[O-])ccc2O)c1	TEAD-YAP inh 40
COc1ccccc1/C=C(\C#N)c1nc(-c2ccc(C)cc2)cs1	none
Cc1cnc(Nc2ccc(C(F)(F)F)cc2)nc1NCCN(C(C)C)C(C)C	none
COc1ccc(CCNc2nc(-c3ccccc3)nc3c2ncn3-c2ccsc2)cc1	none
COc1ccc(Nc2cc(-c3cncc(-c4ccccc4)c3)nc(C)n2)cc1	TEAD-YAP inh 49.7
Cc1cccc(-c2c(C#N)cnc3cc(C)nn23)c1	TEAD-YAP inh 33
S=c1nc(Nc2cc(Cl)cc(Cl)c2)c2ccccc2[nH]1	none
O=C1OC(c2ccc([N+](=O)[O-])cc2)=N/C1=C\c1ccccc1	none
COc1ccc(/C=c2/sc3nc4ccccc4n3c2=O)c(OC)c1	none
CCOc1ccc(C(=O)C2CCN(Cc3nnnn3Cc3ccc(F)cc3)CC2)cc1	none
Cn1c(SCC(=O)Nc2ccc(F)c(F)c2)nnc1-c1ccccn1	none
Cc1ccc(-n2c(C)cc(C(=O)COC(=O)c3ccc[nH]c3=O)c2C)cc1	none
COc1ccc(/C(C#N)=C/c2ccc3c(c2)OCO3)cc1OC	TEAD-YAP inh 37
O=C1CC(c2ccccc2)CC(O)=C1C=NCc1ccccc1Cl (configuration not stated)	TEAD-YAP inh 51
COc1ccc(NC2SC(=O)N(c3ccccc3)C2=O)cc1 (configuration not stated)	none
COC(=O)c1cn[nH]c1NC(=S)Nc1ccc(C)cc1C	TEAD-YAP inh 80
COc1cc(/C=N/NC(=O)c2cccc(NC(C)=O)c2)cc(Cl)c1O	MITF inh 63
COC(=O)C1=C(C)Nc2nnnn2C1c1cc(OC)c(OC)c(OC)c1 (configuration not stated)	TEAD-YAP inh 50.9
COc1ccc(-c2nc(C(N)=O)c3[nH]c(=O)n(-c4cccc(C)c4)c3n2)cc1O	TEAD-YAP inh 64
Cc1ccc(CN2CCC[C@@H]3CN(CC(C)C)CC[C@@H]32)o1	none
CC(=O)c1cccc(-c2nc3ncnc(NC4CC4)c3[nH]2)c1	none
CCN(CC(=O)Nc1ccc(S(N)(=O)=O)cc1)S(=O)(=O)c1ccccc1	none
N#Cc1ccc(-c2ccccc2)nc1SCc1ccccc1F	TEAD-YAP inh 43
COc1cc(Nc2ccnc(NCc3ccc4c(c3)OCO4)n2)cc(OC)c1OC	TEAD-YAP inh 35
CN1CC[C@H](Oc2ccc(C(=O)Nc3ccc4[nH]ncc4c3)cn2)C1	none
Cc1cccc(Nc2nc3nonc3nc2Nc2ccccc2I)c1	TEAD-YAP inh 87
CCCC(=O)N1CCN(c2ccc(NC(=O)COc3ccccc3)cc2)CC1	none
COCCNc1ccnc2c(-c3cccc(C(=O)O)c3)cnn12	TEAD-YAP inh 99
